The nature of experiment [1]: BSK_BT_Bcell_Proliferation: Viability Assessment in the BioMAP Diversity Plus: BT Assay for B cell Proliferation (AID 2284227). The conditions noted are these: primary human B cells with PBMC. The procedure, abridged: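 Human B cell/PBMC co-culture; test chemical added; 72 h; TCA fix (10%), 0.1% SRB stain, A560 for total protein as a proliferation read-out; positive-direction fit vs DMSO baseline.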

Read-out in experiment [2]: Interleukin 6 (IL6), IL6 (gene 3569)
Kind of experiment: BSK_BT_xIL6: BioMAP Diversity Plus: BT Assay for Interleukin 6 (IL6) Biomarker Activity (AID 2284228). The conditions noted are these: primary human B cells with PBMC. The procedure, abridged:
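Human B cell/PBMC co-culture; secreted IL-6 quantified by Luminex xMAP 24 h after chemical dosing, fitted relative to DMSO. Parallel PBMC viability by Alamar Blue after 1 h pretreatment, 20 ng/mL SEB and TSST-1, 90 h incubation.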

Read-out in experiment [3]: Interleukin 17A (IL17A), IL17A (gene 3605)
Kind of experiment: BSK_BT_xIL17A: BioMAP Diversity Plus: BT Assay for Interleukin 17A (IL17A) Biomarker Activity (AID 2284229). The note with it: primary human B cells with PBMC. The procedure, abridged:
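Co-culture of human B cells and PBMC, dosed for 24 h in 96-well format. Secreted IL-17A measured with Luminex xMAP; gain-direction fitting against DMSO as baseline.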

Read-out in experiment [4]: Tumor necrosis factor (Homo sapiens) (UniProt P01375)
Kind of experiment: BSK_BT_xTNFa: BioMAP Diversity Plus: BT Assay for Tumor necrosis factor alpha (TNF-alpha) Biomarker Activity (AID 2284230). The note with it: primary human B cells with PBMC. The procedure, abridged:
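Read-out: Luminex xMAP quantitation of secreted TNF-alpha from a B cell/PBMC co-culture 24 h after compound addition. Signal analysed relative to DMSO vehicle, positive fitting direction.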

Read-out in experiment [5]: Vascular cell adhesion molecule 1 (VCAM1), VCAM1 (gene 7412)
Kind of experiment: BSK_MyoF_VCAM1: BioMAP Diversity Plus: MyoF Assay for Vascular cell adhesion molecule 1 (VCAM1) Biomarker Activity (AID 2284231). The conditions noted are these: primary human lung fibroblasts. The procedure, abridged: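 Primary human lung fibroblasts (BioMAP MyoF system) dosed with chemical, VCAM-1 measured by ELISA 24 hours later. Fitted in the positive direction against DMSO; parallel SRB staining assessed cytotoxicity.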

Read-out in experiment [6]: Collagen III, COL3A1 (gene 1281)
Kind of experiment: BSK_MyoF_CollagenIII: BioMAP Diversity Plus: MyoF Assay for Collagen III Biomarker Activity (AID 2284239). The conditions noted are these: primary human lung fibroblasts. The procedure, abridged:
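Primary human lung fibroblasts (BioMAP MyoF system) exposed 24 h. Collagen III measured by ELISA; positive-direction fit relative to DMSO.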

Read-out in experiment [7]: Interleukin 17F (IL17F), IL17F (gene 112744)
The experiment can be described thus: BSK_BT_xIL17F: BioMAP Diversity Plus: BT Assay for Interleukin 17F (IL17F) Biomarker Activity (AID 2284243). The conditions noted are these: primary human B cells with PBMC. The gist of the method:
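Human PBMC co-cultured with B cells, compound exposure 24 h; secreted IL-17F quantified by Luminex xMAP, referenced to DMSO control. PBMC viability measured in parallel by Alamar Blue reduction.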

Read-out in experiment [8]: Actin alpha 1 (ACTA1), ACTA1 (gene 58)
The experiment can be described thus: BSK_MyoF_ACTA1: BioMAP Diversity Plus: MyoF Assay for Actin alpha 1 (ACTA1) Biomarker Activity (AID 2284244). The conditions noted are these: primary human lung fibroblasts. The procedure, abridged: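 Human lung fibroblast (MyoF system) cultures dosed with test chemical; alpha-SMA measured by ELISA 24 h after dosing, normalized to DMSO control. Cytotoxicity tracked in parallel cultures by SRB total-protein staining.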

Read-out in experiment [9]: Interleukin 2 (IL2), IL2 (gene 3558)
Kind of experiment: BSK_BT_xIL2: BioMAP Diversity Plus: BT Assay for Interleukin 2 (IL2) Biomarker Activity (AID 2284245). The conditions noted are these: primary human B cells with PBMC. The gist of the method:
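Human B cell plus PBMC co-culture, 24 h after chemical dosing; secreted IL-2 quantified by Luminex xMAP multiplex, fitted for signal gain against DMSO baseline.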

Read-out in experiment [10]: Basic fibroblast growth factor (bFGF), FGF2 (gene 2247)
Kind of experiment: BSK_MyoF_bFGF: BioMAP Diversity Plus: MyoF Assay for Basic fibroblast growth factor (bFGF) Biomarker Activity (AID 2284246). The conditions noted are these: primary human lung fibroblasts. The gist of the method:
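Human lung fibroblast cultures were dosed and measured 24 h later in 96-well format. bFGF biomarker levels quantified by ELISA, with activity fitted in the positive direction against DMSO.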

Read-out in experiment [11]: Collagen IV, COL4A1 (gene 1282)
The experiment can be described thus: BSK_MyoF_CollagenIV: BioMAP Diversity Plus: MyoF Assay for Collagen IV Biomarker Activity (AID 2284247). The conditions noted are these: primary human lung fibroblasts. The gist of the method:
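Primary human lung fibroblasts (MyoF system) dosed 24 h; Collagen IV measured by ELISA. Activity fitted in positive direction against DMSO; cytotoxicity tracked by SRB total-protein staining in parallel cultures.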

Read-out in experiment [12]: Plasminogen activator inhibitor-1 (PAI1), SERPINE1 (gene 5054)
Kind of experiment: BSK_MyoF_PAI1: BioMAP Diversity Plus: MyoF Assay for Plasminogen activator inhibitor-1 (PAI1) Biomarker Activity (AID 2284256).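 Further: PAI-1 read 24 h after compound addition.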 The note with it: primary human lung fibroblasts. The procedure, abridged:
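Primary human lung fibroblasts treated with chemical for 24 h; PAI-1 levels quantified by ELISA relative to DMSO. Cytotoxicity was assessed in parallel cultures by SRB total-protein staining (0.1% SRB after 10% TCA fixation, 560 nm).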

Read-out in experiment [13]: Interleukin-8 (IL8), CXCL8 (gene 3576)
Kind of experiment: BSK_MyoF_IL8: BioMAP Diversity Plus: MyoF Assay for Interleukin-8 (IL8) Biomarker Activity (AID 2284261). The conditions noted are these: primary human lung fibroblasts. The gist of the method:
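Human lung fibroblast (MyoF system) cultures dosed for 24 h, then IL-8 measured by ELISA. Response taken relative to DMSO; parallel SRB total-protein staining for cytotoxicity.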

Read-out in another experiment: Decorin, DCN (gene 1634)
Kind of experiment: BSK_MyoF_Decorin: BioMAP Diversity Plus: MyoF Assay for Decorin Biomarker Activity (AID 2284265). The conditions noted are these: primary human lung fibroblasts. The gist of the method: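 Human lung fibroblast cultures were dosed for 24 h, and decorin was then measured by ELISA. Parallel cultures were stained with sulforhodamine B for total protein as a cytotoxicity check. Gain of signal was fitted relative to DMSO.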

Experiment [14] in a line: BSK_MyoF_SRB: Viability Assessment in the BioMAP Diversity Plus: MyoF Assay (AID 2284267).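 Further: total protein by SRB absorbance in parallel cultures as cytotoxicity measure.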 The conditions noted are these: primary human lung fibroblasts. The gist of the method:
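Human lung fibroblasts, 24 h after chemical dosing; total protein measured by 0.1% sulforhodamine B staining after 10% TCA fixation, read at 560 nm, fitted relative to DMSO baseline.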

Read-out in experiment [15]: Matrix Metallopeptidase 1 (MMP1), MMP1 (gene 4312)
The experiment can be described thus: BSK_MyoF_MMP1: BioMAP Diversity Plus: MyoF Assay for Matrix Metallopeptidase 1 (MMP1) Biomarker Activity (AID 2284268). The note with it: primary human lung fibroblasts. The procedure, abridged:
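Human lung fibroblast primary cells; MMP1 measured by ELISA 24 h after dosing, fitted in the positive direction relative to DMSO. Parallel SRB staining (0.1%, after 10% TCA fixation, 560 nm) assesses overt cytotoxicity.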

Read-out in experiment [16]: TIMP metallopeptidase inhibitor 1 (TIMP1), TIMP1 (gene 7076)
Kind of experiment: BSK_MyoF_TIMP1: BioMAP Diversity Plus: MyoF Assay for TIMP metallopeptidase inhibitor 1 (TIMP1) Biomarker Activity (AID 2284269). The conditions noted are these: primary human lung fibroblasts. The gist of the method: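 ELISA read-out of TIMP-1 from primary human lung fibroblast cultures 24 h after compound dosing; gain of signal relative to DMSO vehicle baseline defines activity.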

A short description of experiment [17]: CCTE_Deisenroth_AIME_384WELL_CTox_Inactive: Cytotoxicity Assessment (CTOX) in CCTE's 384-well Estrogen Receptor Transactivation Assay without AIME metabolic competence (metabolism negative), Deisenroth Lab (AID 2284039; active means hit-call score of the fitted dose curve at least 0.9, where 1 is the maximum;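 further: cell viability via live-cell protease substrate cleaved to fluorescent probe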). The procedure, abridged: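 Fluorescent protease-substrate viability readout after 24 h exposure of VM7Luc4E2 cells to conditioned medium. Chemicals (0.002–200 uM) first sat 2 h over alginate-water beads, no S9. Data fitted bidirectionally, loss of signal meaning viability loss.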

Experiment [18] concerns the target human Phosphodiesterase 10 (PDE10), PDE10A (gene 10846) (UniProt Q9Y233). The experiment can be described thus: NVS_ENZ_hPDE10: NovaScreen (NVS) Enzymatic Assay for human Phosphodiesterase 10 (PDE10) (AID 2283195; active means hit-call score of the fitted dose curve at least 0.9, where 1 is the maximum). The gist of the method:
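Fluorescence/mobility-shift readout of PDE10A enzyme activity, taken 1 h post-dosing. Primary screen in duplicate at 25 uM; actives (e.g. ≥30% inhibition) retested as singleton concentration-response, top concentration 50 uM.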

Experiment [19] deals with Retinoic acid receptor alpha (Homo sapiens) (UniProt P10276). The experiment can be described thus: ATG_RARa_TRANS: Attagene TRANS-FACTORIAL HepG2 Assay for human Retinoic Acid Receptor alpha (RARa) (AID 2283005; active means hit-call score of the fitted dose curve at least 0.9, where 1 is the maximum). The gist of the method: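 HepG2 cells transiently transfected with multiple reporter units expressing chimeric RARα-GAL4 fusion, with GAL4-UAS-driven reporters. After 24 h compound exposure, reporter mRNA induction quantified by RT-PCR and capillary electrophoresis with fluorescent labeling; gain-of-signal fitted relative to DMSO control.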

Usually AC50 stands for the concentration giving half of the maximal activity seen.

Results filed as inconclusive are left out. Active and inactive are the calls of the source. How the source made its calls, unless noted: active means hit-call score of the fitted dose curve at least 0.9, where 1 is the maximum; inactive means score below 0.9.

Sequence of human Phosphodiesterase 10 (PDE10), PDE10A (gene 10846) (Q9Y233 whole entry, looked up): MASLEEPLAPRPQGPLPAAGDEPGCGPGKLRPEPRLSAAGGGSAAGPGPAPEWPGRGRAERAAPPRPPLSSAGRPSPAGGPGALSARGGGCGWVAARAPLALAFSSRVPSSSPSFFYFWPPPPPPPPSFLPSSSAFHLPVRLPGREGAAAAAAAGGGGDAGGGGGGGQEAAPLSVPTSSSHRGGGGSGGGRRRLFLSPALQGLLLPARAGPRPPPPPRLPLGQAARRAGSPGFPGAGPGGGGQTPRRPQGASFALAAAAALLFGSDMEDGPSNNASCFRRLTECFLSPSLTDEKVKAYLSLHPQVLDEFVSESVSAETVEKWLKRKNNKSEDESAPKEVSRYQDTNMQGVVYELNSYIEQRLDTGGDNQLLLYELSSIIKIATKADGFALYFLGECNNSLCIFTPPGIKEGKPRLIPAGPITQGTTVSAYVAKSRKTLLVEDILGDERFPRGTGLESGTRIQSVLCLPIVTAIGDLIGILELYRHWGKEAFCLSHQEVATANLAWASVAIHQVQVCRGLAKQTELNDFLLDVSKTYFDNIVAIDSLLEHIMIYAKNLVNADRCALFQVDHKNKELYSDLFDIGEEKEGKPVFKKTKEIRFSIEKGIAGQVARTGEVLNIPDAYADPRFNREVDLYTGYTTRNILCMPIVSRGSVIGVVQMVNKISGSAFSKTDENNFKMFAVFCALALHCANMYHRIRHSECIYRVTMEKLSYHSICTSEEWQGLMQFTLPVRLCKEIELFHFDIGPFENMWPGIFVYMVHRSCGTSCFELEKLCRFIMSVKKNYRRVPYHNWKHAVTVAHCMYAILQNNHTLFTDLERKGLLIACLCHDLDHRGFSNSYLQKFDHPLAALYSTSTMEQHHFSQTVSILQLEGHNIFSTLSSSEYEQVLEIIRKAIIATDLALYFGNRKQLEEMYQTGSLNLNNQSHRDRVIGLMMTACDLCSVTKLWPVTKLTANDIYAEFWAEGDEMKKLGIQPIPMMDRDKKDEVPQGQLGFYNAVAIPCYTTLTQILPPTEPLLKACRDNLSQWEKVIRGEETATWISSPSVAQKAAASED
Sequence of Retinoic acid receptor alpha (Homo sapiens) (P10276 whole entry, looked up, the tested form may be a part): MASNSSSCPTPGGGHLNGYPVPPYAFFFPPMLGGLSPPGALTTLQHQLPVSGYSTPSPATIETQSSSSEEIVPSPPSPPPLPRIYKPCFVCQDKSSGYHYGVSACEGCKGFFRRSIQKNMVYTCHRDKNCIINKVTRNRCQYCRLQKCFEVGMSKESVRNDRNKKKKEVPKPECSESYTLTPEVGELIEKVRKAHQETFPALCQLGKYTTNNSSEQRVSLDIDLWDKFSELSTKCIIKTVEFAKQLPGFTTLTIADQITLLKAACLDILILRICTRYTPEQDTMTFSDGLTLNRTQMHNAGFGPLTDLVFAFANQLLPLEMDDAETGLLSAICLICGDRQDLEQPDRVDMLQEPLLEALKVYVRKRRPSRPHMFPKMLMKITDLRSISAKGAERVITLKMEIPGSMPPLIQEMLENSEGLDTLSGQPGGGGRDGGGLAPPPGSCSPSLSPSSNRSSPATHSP
Sequence of Tumor necrosis factor (Homo sapiens) (P01375 whole entry, looked up): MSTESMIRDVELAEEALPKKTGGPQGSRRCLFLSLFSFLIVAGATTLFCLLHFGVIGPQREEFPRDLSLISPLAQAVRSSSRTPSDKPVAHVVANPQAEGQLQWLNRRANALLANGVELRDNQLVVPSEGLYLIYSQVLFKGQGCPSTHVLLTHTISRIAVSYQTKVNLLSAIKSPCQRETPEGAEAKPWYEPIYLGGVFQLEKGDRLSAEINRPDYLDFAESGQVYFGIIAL

As to `Cc1cc(-n2nc3ccc(Cl)cc3n2)c(O)c(C(C)(C)C)c1`, the result in [1], in experiment [2], in experiment [3], in [4], in experiment [5] and in [6] was inactive. The result in [7], in experiment [8], in [9], in experiment [10], in [11] and in experiment [12] was inactive. Besides, the outcome in [13] is “inactive”; in the experiment with Decorin, DCN (gene 1634) it was “inactive”; in experiment [14], “inactive”; in experiment [15], “inactive”; in experiment [16] it was “inactive”.
For `Cc1cccnc1`, the result in experiment [1], in [2], in experiment [3], in [4], in [5] and in experiment [6] was inactive. Moreover, the result in [7], in experiment [8], in [9], in experiment [10], in [11] and in experiment [12] was inactive. Moreover, the outcome in [13] is “inactive”; with Decorin, DCN (gene 1634), “inactive”; in experiment [14], “inactive”; in experiment [15], “inactive”; in [16], “inactive”.
Consider `C1=CCC=C1`, for which the result in [17] was inactive.
Turning to `COc1ccccc1OCC(O)CO` (stereo not drawn), in [18], the concentration at half-maximal activity (AC50) was 25 µM (active).
Consider `CC(C)CC(=O)O`, for which the molecule was classed as inactive in [18].
As to `NC(=O)c1ccc(N)cc1`, the outcome in experiment [19] was inactive.
`CCCCCC1CCCC(=O)O1` (stereo not drawn): the outcome in [19] and in experiment [18] was inactive.
As to `CCCCOC(=O)COc1ccc(Cl)cc1Cl`, the call in experiment [17] was inactive.
For `CCCCCCC(O)CCCCCCCCCCC(=O)OC` (stereo not drawn), the outcome in experiment [19], in [1], in experiment [2], in [3], in [4] and in experiment [5] was inactive. The result in experiment [6], in [7], in experiment [8], in experiment [9], in experiment [10] and in experiment [11] was inactive. Besides, the outcome in experiment [12] was “inactive”; in [13], “inactive”; with Decorin, DCN (gene 1634) it was “inactive”; in experiment [14] it was “inactive”; in experiment [15], “inactive”; in [16] it was “inactive”.
For `CC(=O)Nc1c(I)c(NC(C)=O)c(I)c(C(=O)O)c1I`, the call in [19] was inactive.
For the molecule `CCOc1ccc2c(c1)C(C)CC(C)(C)N2` (stereo not drawn), the molecule was classed as inactive in [19].
Turning to `CCC(C)NC(N)=O` (stereo not drawn), the outcome in experiment [18] was inactive.
`CC(=O)CCc1ccccc1`: in experiment [18], the outcome was inactive.

The values are drawn from PubChem BioAssay (EPA / NIEHS).
